Among the test systems are NCI-H23 lung; NCI-H226 lung; NCI-H322M lung; HOP-62 NSCLC; NCI-H460 lung; HOP-92 NSCLC; NCI-H522 lung; A549/ATCC NSCLC; 786-0 renal; COLO 205 colon; DU-145 prostate; K-562 leukemia; MALME-3M melanoma; MDA-MB-231 breast; RXF 393 renal; SF-268 CNS; SF-295 CNS; SF-539 CNS; UACC-257 melanoma; M14 melanoma.
Common to all, as to assay: NCI-60 one-dose screen, 48 h (100 = growth as untreated, 0 = no growth, -100 = all killed)
Holding throughout (details): 10 µM unless noted

The text below walks through data of PubChem BioAssay (NCI).

The structures appear in SMILES notation. Compounds without any hit were thinned out: in the full panel of roughly 83,000, 20% have a hit.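 Note: values are percent growth. 100 is the growth of untreated cells, values between 100 and 0 indicate rising inhibition; between -100 and 0 indicates cell death.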 Unmarked numbers belong to inactive results. Activity calls are given as the source filed them. Rule for the calls: active = growth percent below 10; inactive = the rest.

For the compound `COc1ccc(Nc2nn3c(C)cc(C)nc3c2C(=O)Nc2ccc(C)cc2)c(OC)c1`, the growth in the test on NCI-H23 lung is 92.7%; in the test with NCI-H226 lung, 101%; in the test on NCI-H322M lung it was 92.8%; in the test on HOP-62 NSCLC, 85.8%; in the test on NCI-H460 lung it was 101%; in the test on HOP-92 NSCLC it was 87.1%. The growth in the test with NCI-H522 lung is 88.6%; in the test with A549/ATCC NSCLC, 93.5%; with 786-0 renal it was 90.9%; in the test with COLO 205 colon it was 98.7%; with DU-145 prostate, 113%; with K-562 leukemia, 108%. The growth was 124% in the test on MALME-3M melanoma; 108% with MDA-MB-231 breast; 107% in the test on RXF 393 renal; 100% with SF-268 CNS; 107% in the test on SF-295 CNS; 102% with SF-539 CNS. For the same compound, the results for the growth in the test with UACC-257 melanoma and in the test on M14 melanoma were 98.6% and 101%, respectively.
In the case of `COc1ccc(-n2c(=O)sc3c(Cl)nc(C)nc32)c(OC)c1`, the growth was 79.8% in the test on NCI-H23 lung; 99.4% in the test on NCI-H226 lung; 96.5% in the test on NCI-H322M lung; 86.1% with HOP-62 NSCLC; 57.4% in the test with NCI-H460 lung; 76.9% with HOP-92 NSCLC. For the same compound, the growth in the test on NCI-H522 lung was 78.5%; in the test with A549/ATCC NSCLC, 98.7%; with 786-0 renal it was 99.2%; in the test on COLO 205 colon, 99.4%; in the test on DU-145 prostate, 84.3%; with K-562 leukemia, 24.9%. In addition, the growth is 101% in the test on MALME-3M melanoma; 80.4% with MDA-MB-231 breast; 93.5% in the test on RXF 393 renal; 63.3% with SF-268 CNS; 104% in the test on SF-295 CNS; 105% with SF-539 CNS. In addition, the results for the growth in the test with UACC-257 melanoma and in the test on M14 melanoma were 85.1% and 75.7%, respectively.
As to `COc1ccc2c(c1)cn1c3ccc(OC)cc3[nH]c(=O)c21`, the growth was 33.3% with NCI-H23 lung; 5.93% (active) in the test with NCI-H226 lung; -45.3% (active) with NCI-H322M lung; 5.85% (active) in the test on HOP-62 NSCLC; -51% (active) in the test on NCI-H460 lung; 28.4% with HOP-92 NSCLC. For the same compound, the growth was -44.9% (active) in the test with NCI-H522 lung; -57% (active) with A549/ATCC NSCLC; -88.3% (active) in the test on 786-0 renal; -61.3% (active) in the test with COLO 205 colon; -87.1% (active) in the test on DU-145 prostate; -28.1% (active) with K-562 leukemia. For the same compound, the growth is 42.1% in the test on MALME-3M melanoma; -86.9% (active) in the test on MDA-MB-231 breast; -82.2% (active) in the test with RXF 393 renal; -14% (active) with SF-268 CNS; -84.9% (active) with SF-295 CNS; -84.9% (active) with SF-539 CNS. Also, the growth is 54.7% in the test on UACC-257 melanoma and -65.1% (active) in the test with M14 melanoma.
Turning to `C/C=C(\C)C(C(=O)NC1CCCCC1)N(C(=O)C1CCc2cc(F)ccc2O1)c1ccc(Cl)cc1` (stereo not given), the growth in the test with NCI-H23 lung was 103%; in the test on NCI-H226 lung, 93.7%; in the test on NCI-H322M lung it was 110%; in the test on HOP-62 NSCLC it was 93.6%; in the test with NCI-H460 lung, 104%; in the test with HOP-92 NSCLC, 108%. Besides, the growth with NCI-H522 lung was 92%; in the test on A549/ATCC NSCLC, 96.2%; with 786-0 renal, 101%; with COLO 205 colon, 106%; in the test on DU-145 prostate, 108%; in the test on K-562 leukemia it was 99.7%. Moreover, the growth is 109% in the test on MALME-3M melanoma; 103% in the test with MDA-MB-231 breast; 109% with RXF 393 renal; 97.2% in the test on SF-268 CNS; 97.5% in the test with SF-295 CNS; 98.2% with SF-539 CNS. Moreover, the growth in the test on UACC-257 melanoma is 98.8%; in the test with M14 melanoma it was 103%.
As for `N=c1ccc2nc3ccc(N)cc3sc-2c1`, the growth in the test on NCI-H23 lung is 12.8%; with NCI-H226 lung, 87.8%; with NCI-H322M lung, 51.6%; in the test with HOP-62 NSCLC it was 15%; in the test with NCI-H460 lung, 43.6%; in the test on HOP-92 NSCLC, 40.6%. In addition, the growth in the test on NCI-H522 lung was 12.8%; with A549/ATCC NSCLC it was 7.01% (active); in the test on 786-0 renal, 59.1%; in the test with COLO 205 colon, 0.589% (active); with DU-145 prostate, 89.4%; with K-562 leukemia it was 26.6%. Besides, the growth was 31.8% in the test with MALME-3M melanoma; 17% in the test with MDA-MB-231 breast; 73.5% in the test with RXF 393 renal; 39.7% with SF-268 CNS; 35.5% with SF-295 CNS; 2.29% (active) with SF-539 CNS. Also, the growth in the test with UACC-257 melanoma is 2.21% (active); in the test on M14 melanoma, 13.8%.
As for `COc1ccc(CNCCCN2C(=O)c3ccc4c5c(ccc(c35)C2=O)C(=O)N(CCCNCCCCNCCCN)C4=O)c(OC)c1OC`, the growth in the test on NCI-H23 lung was 23.1%; in the test on NCI-H226 lung it was 23.8%; in the test on NCI-H322M lung it was 30.4%; in the test with HOP-62 NSCLC, 19.3%; in the test with NCI-H460 lung, 19.6%; with HOP-92 NSCLC it was 51.7%. Further, the growth was 1.57% (active) with NCI-H522 lung; 25.3% in the test with A549/ATCC NSCLC; 22.4% in the test with 786-0 renal; -86.1% (active) in the test on COLO 205 colon; 36.9% in the test on DU-145 prostate; 6.82% (active) in the test on K-562 leukemia. Further, the growth was -72.5% (active) in the test with MALME-3M melanoma; 28% with MDA-MB-231 breast; 7.45% (active) in the test on RXF 393 renal; 17% in the test with SF-268 CNS; 31.4% in the test on SF-295 CNS; 1.73% (active) with SF-539 CNS. The growth in the test on UACC-257 melanoma was -83.3% (active); in the test on M14 melanoma, 5.46% (active).
With `COc1ccc(/C=C(\C#N)c2cc(OC)c3c(c2)OCO3)cc1`, the growth in the test on NCI-H23 lung is 37.5%; with NCI-H226 lung, 26.7%; in the test with NCI-H322M lung it was 44%; in the test with HOP-62 NSCLC it was 35.8%; in the test with NCI-H460 lung, 5.33% (active); with HOP-92 NSCLC, 43.6%. The growth in the test with NCI-H522 lung is -8.84% (active); in the test with A549/ATCC NSCLC, 15.4%; with 786-0 renal it was 20%; in the test on COLO 205 colon it was -41% (active); with DU-145 prostate, -12.7% (active); in the test with K-562 leukemia, 9.08% (active). Also, the growth in the test with MALME-3M melanoma is 54.2%; in the test on MDA-MB-231 breast, 10.4%; in the test on RXF 393 renal it was 21.4%; in the test with SF-268 CNS, 26.9%; with SF-295 CNS it was 4.91% (active); in the test on SF-539 CNS, 4.3% (active). Besides, the growth is 84% in the test with UACC-257 melanoma and 12.1% with M14 melanoma.
Take `COc1ccc(Nc2nc(N)nc3c2CCN(Cc2ccc(OC)cc2OC)C3=O)cc1`: the growth was 73.1% in the test on NCI-H23 lung; 88% in the test with NCI-H226 lung; 71.1% with NCI-H322M lung; 63.2% with HOP-62 NSCLC; 67.8% with NCI-H460 lung; 7.69% (active) with HOP-92 NSCLC. In addition, the growth in the test with NCI-H522 lung was 89.3%; in the test with A549/ATCC NSCLC, 85.6%; in the test on 786-0 renal, 72.1%; in the test with COLO 205 colon, 110%; in the test with DU-145 prostate, 88.6%; in the test with K-562 leukemia, 72.7%. The growth was 80.8% in the test on MALME-3M melanoma; 84.7% in the test on MDA-MB-231 breast; 81.6% in the test on RXF 393 renal; 87.3% in the test on SF-268 CNS; 57.1% in the test with SF-295 CNS; 63.5% in the test with SF-539 CNS. Besides, the results for the growth with UACC-257 melanoma and in the test on M14 melanoma were 88.3% and 64.6%, respectively.
